Consider 14 compounds from the supplement of paper PMC6522484.

The test system of test [1] is DLD1. The experiment in a line: cell viability (CellTiter-Glo) relative to plate median (fraction of plate median); higher = more viable cells. The conditions noted are these: 5 µM; treatment time 24 h; reporter: 7TFP. The gist of the method: (§1)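 Two independent replicates were averaged for each reported value. Library compounds were applied at a final 5 µM for 24 h to colorectal cancer cell lines stably expressing lentiviral TCF/Wnt firefly luciferase reporters. Firefly luciferase or CellTiterGlo luminescence from each well was normalised to the plate median.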

For another test, the system named is HCT116. The description is as above. The conditions noted are these: 5 µM; treatment time 24 h; reporter: TCF4/Wnt. The gist of the method: as §1
Test [2] concerns SW480. Described as above. The conditions noted are these: 5 µM; treatment time 24 h; reporter: 7TFP. The gist of the method: as §1
The subject of test [3] is DLD1. The experiment in a line: TCF/Wnt firefly luciferase reporter signal relative to plate median (fraction of plate median); higher = higher Wnt reporter signal. The conditions noted are these: 5 µM; treatment time 24 h; reporter: 7TFP. The gist of the method:
as §1
A general note: In a reporter assay the amount or activity of a reporter protein is the signal.

For test [4], the system named is SW480. The description is as above. The conditions noted are these: 5 µM; treatment time 24 h; reporter: 7TFP. The gist of the method:
as §1

± gives the standard deviation of the averaged measurements.

Consider `Nc1ccc(S(=O)(=O)Nc2cnc3ccccc3n2)cc1`, for which the cell viability in the test on DLD1 [1] came out at 0.996 ± 0.02; in the test with HCT116, 1.07 ± 0.028; in the test with SW480 [2], 1 ± 0.08. For the same compound, the “TCF/Wnt firefly luciferase reporter signal” value in the test with DLD1 [3] turned out to be 1.11 ± 0.085; in the test on SW480 [4], 1.045 ± 0.0071.

For the compound `CC(=O)N(O)CCCCCNC(=O)CCC(=O)N(O)CCCCCNC(=O)CCC(=O)N(O)CCCCCN`, the cell viability in the test on DLD1 [1] came to 0.987 ± 0.015; in the test with HCT116, 0.95 ± 0.032; in the test on SW480 [2], 0.89 ± 0.073. The “TCF/Wnt firefly luciferase reporter signal” value worked out at 0.869 ± 0.067 in the test on DLD1 [3] and 1.06 ± 0.021 in the test with SW480 [4].

As to `CC(C(=O)O)c1cccc(C(=O)c2ccccc2)c1` (stereo not given), the cell viability was 1.14 ± 0.13 in the test with DLD1 [1], 0.931 ± 0.035 in the test with HCT116 and 1.04 ± 0.028 in the test with SW480 [2]. Also, the “TCF/Wnt firefly luciferase reporter signal” value in the test on DLD1 [3] came out at 0.9355 ± 0.0064; in the test with SW480 [4], 1.03 ± 0.014.

As to `CC[C@H]1OC(=O)[C@H](C)[C@@H](O[C@H]2C[C@@](C)(OC)[C@@H](O)[C@H](C)O2)[C@H](C)[C@@H](O[C@@H]2O[C@H](C)C[C@H](N(C)C)[C@H]2O)[C@](C)(O)C[C@@H](C)[C@@H]2N[C@@H](COCCOC)O[C@H]([C@H]2C)[C@]1(C)O`, the results for the cell viability in the test on DLD1 [1], in the test on HCT116 and in the test with SW480 [2] were 1.02 ± 0.049, 0.991 ± 0.027 and 0.931 ± 0.0028, respectively. In addition, the “TCF/Wnt firefly luciferase reporter signal” value with DLD1 [3] amounted to 0.975 ± 0.05; with SW480 [4], 0.998 ± 0.045.

On to `CCC(Cc1c(I)cc(I)c(N)c1I)C(=O)O` (stereo not given), for which the cell viability turned out to be 1.08 ± 0.057 in the test on DLD1 [1], 1.05 ± 0.035 with HCT116 and 1.07 ± 0.028 in the test with SW480 [2]. The “TCF/Wnt firefly luciferase reporter signal” value in the test with DLD1 [3] came out at 1.035 ± 0.0071; with SW480 [4], 1.04 ± 0.035.

Consider `Clc1ccccc1CN1CCc2sccc2C1`, for which the cell viability with DLD1 [1] came out at 0.988 ± 0.013; with HCT116, 1.07 ± 0.05; with SW480 [2], 1 ± 0.057. Besides, the “TCF/Wnt firefly luciferase reporter signal” value stood at 0.934 ± 0.036 in the test with DLD1 [3] and 1.01 ± 0.071 with SW480 [4].

Take `O=C1OC2(c3ccc(O)cc3Oc3cc(O)ccc32)c2ccccc21`: the cell viability in the test on DLD1 [1] is 1.01 ± 0.047; in the test with HCT116, 0.9885 ± 0.0064; with SW480 [2], 1 ± 0.011. The “TCF/Wnt firefly luciferase reporter signal” value in the test with DLD1 [3] was 1.11 ± 0.085; in the test on SW480 [4], 1.07 ± 0.028.

Consider `CO[C@H]1C[C@H](O[C@@H]2/C(C)=C/C[C@@H]3C[C@@H](C[C@]4(CC[C@H](C)[C@@H](C5CCCCC5)O4)O3)OC(=O)[C@@H]3C=C(C)/C(=N/O)[C@H]4OC/C(=C\C=C\[C@@H]2C)[C@]43O)O[C@@H](C)[C@@H]1O`, for which the cell viability is 0.919 ± 0.021 in the test on DLD1 [1], 0.962 ± 0.038 in the test on HCT116 and 0.962 ± 0.037 in the test on SW480 [2]. For the same compound, the “TCF/Wnt firefly luciferase reporter signal” value in the test with DLD1 [3] was found to be 1.05 ± 0.021; in the test with SW480 [4] it was 1.08 ± 0.035.

As for `CCN(CC)CCOC(=O)C(Cc1cccc2ccccc12)CC1CCCO1` (stereo not given), the cell viability in the test on DLD1 [1] was determined as 1.095 ± 0.0071; in the test with HCT116, 1.02 ± 0.034; in the test with SW480 [2], 1.02 ± 0.033. In addition, the “TCF/Wnt firefly luciferase reporter signal” value in the test with DLD1 [3] was found to be 0.874 ± 0.072; in the test with SW480 [4], 1.22 ± 0.37.

`CCC(=O)C1(C)OC1C(C)CC(C)C1OC(=O)CC2(O)CC=C(C)C(O2)/C(C)=C/CCCC(OC2CC(OC(N)=O)C(O)C(C)O2)/C=C/C(C)C(O)C1C` (stereo not given) [Irumamycin]: the figures for the cell viability in the test on DLD1 [1], in the test on HCT116 and with SW480 [2] were 1.07 ± 0.099, 1.04 ± 0.035 and 1 ± 0.025, respectively. Further, the “TCF/Wnt firefly luciferase reporter signal” value in the test on DLD1 [3] was 1.07 ± 0.078; in the test on SW480 [4] it was 1.02 ± 0.034.

`CC(=O)Nc1ccc(O)cc1`: the cell viability was 0.935 ± 0.028 in the test on DLD1 [1], 0.948 ± 0.14 with HCT116 and 0.996 ± 0.02 in the test on SW480 [2]. Moreover, the “TCF/Wnt firefly luciferase reporter signal” value in the test with DLD1 [3] turned out to be 0.923 ± 0.12; in the test with SW480 [4], 1.05 ± 0.071.

In the case of `CCOc1cccc(C(=O)c2ccc(O)c(O)c2O)c1`, the figures for the cell viability in the test with DLD1 [1], in the test with HCT116 and in the test on SW480 [2] were 1.03, 1.085 ± 0.0071 and 1.07 ± 0.021, respectively. The “TCF/Wnt firefly luciferase reporter signal” value with DLD1 [3] was determined as 1.04 ± 0.088; in the test on SW480 [4], 0.932 ± 0.019.

As to `CCN(CC)CCNC(=O)c1cc(Br)c(N)cc1OC`, the cell viability with DLD1 [1] worked out at 1.02 ± 0.081; in the test with HCT116 it was 1.07 ± 0.028; in the test with SW480 [2], 1.02 ± 0.047. Moreover, the “TCF/Wnt firefly luciferase reporter signal” value in the test on DLD1 [3] amounted to 0.985 ± 0.05; in the test on SW480 [4], 1.16 ± 0.078.

In the case of `CCOC(=O)CCCCCCCCCCCCC1C=CCC1` (stereo not given), the cell viability turned out to be 0.9375 ± 0.005 in the test on DLD1 [1], 0.949 ± 0.07 with HCT116 and 0.965 ± 0.05 with SW480 [2]. Also, the “TCF/Wnt firefly luciferase reporter signal” value in the test on DLD1 [3] was 0.869 ± 0.034; in the test on SW480 [4], 0.873 ± 0.073.
